# About 13,000 (27%) of roughly 48,000 compounds showed an effect of 50% or more. The list shows a part of the results.
# Tested on: Wolbachia pipientis
# Assay: Anti-Wolbachia Cell-Based Screen
# Type: functional
# Set-up: scale not given: in the data most compounds retested in dose-response had high values
# Settings: 5 µM
row,SMILES,Percent Effect [%]
1,Cc1nn(C)c(C)c1CNCc1ccc(N2CCOCC2)nc1.Cl,-2.34
2,Cc1ccc2c(c1)C1(CCNCC1)CC2OCC1CC1 (configuration not stated),7.08
3,Cc1ccc([C@@H]2CN(S(=O)(=O)N(C)C)C[C@H]2N(C)C)cc1,0.6697
4,CCC(NC(=O)Cn1ccc(=O)n(C)c1=O)c1ccccc1OC (configuration not stated),2.411
5,CCOC1CC2(CCN(C(C)=O)CC2)c2cc(F)ccc21 (configuration not stated),-13.1
6,Cc1cc(C)n(-c2cncc(N3CCN(C(=O)CN(C)C)CC3)n2)n1,-21.39
7,COc1ccc(OC2CCN(C(=O)c3cnc(C)s3)CC2)cc1,-7.331
8,Cc1ccc(CN2CC[C@H](c3nnc(-c4ccco4)o3)C2)cc1,-0.8562
9,CCn1cnnc1C1CCN(C(=O)c2cccc(N(C)C)c2)CC1,182
10,CC1COCCN1Cc1nc(-c2ccc(Br)s2)no1 (configuration not stated),104.9
11,Cc1ccc(C)c(CS(=O)(=O)CC(=O)NC(C)c2ccc(F)cc2F)c1 (configuration not stated),34.69
12,CCC(C)(CO)NC(=O)Nc1cc2c(cc1SC)OCCO2 (configuration not stated),-5.152
13,Cc1cc(N(C)CC2COc3ccccc3O2)nc(C)n1 (configuration not stated),-50.37
14,CC(=O)Nc1nc(C(=O)N2CCCC2c2ccccc2C)cs1 (configuration not stated),-3.064
15,COc1cc(CNc2nc(C(F)(F)F)no2)cc(OC)c1OC,5.574
16,CCc1cnc(N2CCN(Cc3ccon3)CC2)s1,-1.549
17,COc1cc(C(=O)N2CCCC2CC(=O)c2cnn(C)c2)ccc1F (configuration not stated),-15.51
18,CCNC(=O)c1ccnc(NCC2COc3cc(OC)ccc3C2)c1 (configuration not stated),-7.933
19,COCCN1CCC(CNC(=O)C2(c3ccccc3)CCOCC2)C1 (configuration not stated),84.82
20,Cc1nc(CN2CCO[C@@H]3CN(C(=O)NC(C)C)CC[C@@H]3C2)cs1.O=C(O)C(F)(F)F,-13.31
21,CCN1CC2(CCCCN2C(=O)C2CCCCC2)CC1=O (configuration not stated),-14.04
22,Cc1nnc2n1CCN(Cc1csc(COc3ccccc3)n1)C2,109.3

row,SMILES,Percent Effect [%]
1,CCCn1ccnc1CN1C[C@@H](CN2CCCN(C)CC2)[C@@H](CO)C1,7.413
2,COCCN(C)c1ccc(NCc2ccsc2)nc1,-10.25
3,O=C1OC2(CCNCC2)CN1CC(=O)N1CCCC1c1nccs1 (configuration not stated),1.843
4,O=C(C1CCC1)N1CCCC1c1nnc2n1CCCCC2 (configuration not stated),-4.579
5,O=C1CC2(CCCCN2C(=O)c2ccoc2)CN1Cc1ccccc1 (configuration not stated),-18.39
6,CCN1C[C@@H]2CN(C(=O)c3ccsc3)C[C@@H]2C1=O,-7.34
7,O=C(Cc1cccs1)N1CCC2(CC1)COCCN2CC1CC1.O=C(O)C(F)(F)F,-7.1
8,COC(CNC(=O)c1cn(C)nn1)c1ccc(C)s1 (configuration not stated),-8.016
9,COc1cccc(CN2CCCC2c2ccc[nH]2)c1 (configuration not stated),13.97
10,CS(=O)(=O)c1ccc(O[C@H]2COCCN(C(=O)c3ccno3)C2)cc1,-17.98
11,Cc1cc(CN2CCCn3nc(CCC(=O)O)cc3C2)ccc1F,-13.15
12,O=C(COc1cccc(F)c1)N1CCCCC1c1ccn2ccnc2n1 (configuration not stated),137.7
13,CC(C)N(C(=O)c1ccccc1-c1nc2c([nH]1)CCNC2)C(C)C,16.68
14,Cc1ccc(S(=O)(=O)Cc2nsc(N(C)C)n2)c(C)c1,-1.61
15,C[C@@H]1CN(c2nc(N)nc3c2CCC3)CC[C@@]1(O)C1CCC1,-3.571
16,O=C(NC1CCCc2nc(N3CCCCC3)ncc21)C1CCCC1 (configuration not stated),90.75
17,CCS(=O)(=O)N1Cc2ncn(CC3CC3)c2C(COC)C1 (configuration not stated),96.93
18,FC(F)(F)Oc1ccc(CN2CCCC(n3cncn3)C2)cc1 (configuration not stated),13.2
19,CC(C)C(=O)N1CC[C@@H]2CN(Cc3ccncc3)S(=O)(=O)[C@@H]2CC1,-1.309
20,Cc1nc(CN2CCCC(CCc3c(F)cccc3F)C2)c[nH]1 (configuration not stated),27.92
21,COc1c(CNCc2cccc(CS(C)(=O)=O)c2)c(C)nn1C,-2.544
22,COc1ccc(C2CCCN2C(=O)c2ccc(=O)n(C)c2)cc1OC (configuration not stated),-4.846

row,SMILES,Percent Effect [%]
1,I.c1ccc(OCCNC2=NCCCN2)cc1,111
2,COCCCN1CCC(NC(=O)C2CC2)CC1,-0.3398
3,Cn1cnnc1C1CCCN(C(=O)NCCn2ccnc2)C1 (configuration not stated),89.71
4,COc1ccc2c(c1)C1(CCN(Cc3cnn(C)c3)CC1)N(C)CC2.O=C(O)C(F)(F)F,2.583
5,CN(C)Cc1ccnc(C2CN(CCc3ccccc3)CCO2)n1 (configuration not stated),102.6
6,CN(Cc1nc(Cc2cccc(C(F)(F)F)c2)no1)C1CCOCC1,106.5
7,COCc1nc(C(=O)NS(=O)(=O)c2ccc(C)c(C)c2)cs1,-2.372
8,CN(CCc1cnn(C)c1)C(=O)CN1C(=O)OC[C@@H]1c1ccccc1,-15.8
9,COCCN1Cc2nccn2CC(COCc2csc(C)n2)C1.O=C(O)C(F)(F)F.O=C(O)C(F)(F)F (configuration not stated),102.1
10,CCCn1nnnc1CSc1nccn1Cc1ccccn1,-4.795
11,CN1CCN(Cc2c(-c3ccco3)[nH]c3ncccc23)CC1,119.4
12,Cc1ccc2cc(CN(C)Cc3ccccn3)c(=O)[nH]c2c1,3.618
13,Cc1nc2c(c(=O)[nH]1)CCN(C(=O)c1cccc3nccnc13)C2,104.9
14,CCS(=O)(=O)N1C[C@@H]2CN(Cc3cnn(C)c3)CCO[C@@H]2C1.O=C(O)C(F)(F)F,4.441
15,CCCOc1ccc(C(=O)N2CCN3CCNC(=O)C3C2)cc1Cl (configuration not stated),-5.744
16,Cc1nc(C)c(C(=O)N2CCc3[nH]nc(COc4ccccc4)c3C2)s1,5.403
17,O=c1n(CC2CC2)nc(C2CCNCC2)n1Cc1ccccc1,0.2019
18,CCOC(=O)NC(CNC(=O)c1cc(Cl)ccn1)CC(C)C (configuration not stated),7.591
19,Cc1cnn(CC2CCCCN2Cc2nccn2CC(F)(F)F)c1 (configuration not stated),101.7
20,N#Cc1cccnc1N1CCCN(CC(=O)N2CCNC(=O)C2)CC1,-3.438
21,CSCc1cc(F)ccc1CNCc1ccncc1,99.15
22,O=S(=O)(NCCn1cc(C2CCCNC2)nn1)c1ccc(Cl)cc1 (configuration not stated),7.811

row,SMILES,Percent Effect [%]
1,COc1ccc2c(c1)OC1(CCN(Cc3cccc(C)c3)CC1)CC2=O,101.2
2,Cc1nc(NCC2CCOCC2)cc(C2CCN2S(C)(=O)=O)n1 (configuration not stated),108.2
3,CC(c1ccncc1)N(C)C(=O)NCCOc1ccc(C#N)cc1 (configuration not stated),100.4
4,Cc1ccc(C(=O)N(Cc2ccc(F)cc2F)C2CC2)c(=O)[nH]1,-11.26
5,Cn1cnnc1C1CCCN(C(=O)c2n[nH]c3ccccc23)C1 (configuration not stated),7.957
6,CCc1oc(C(=O)NCCNS(C)(=O)=O)cc1CN1CCCC1,20.77
7,CCOCCCC(=O)N1CCCC1c1nc(-c2ccccc2F)c[nH]1 (configuration not stated),-5.002
8,Cc1nc(C)n(CC2CN(Cc3nccs3)Cc3nccn3C2)n1.O=C(O)C(F)(F)F (configuration not stated),-6.636
9,Cc1ncc2c(n1)CN(Cc1nnc(Cc3ccccc3)o1)CC2,5.635
10,CCN(CC)S(=O)(=O)CC(=O)Nc1ccsc1,-11.66
11,CN(C)C(C(=O)N1CCN(C(=O)c2ccc[nH]2)CC1)c1ccc(F)cc1 (configuration not stated),1.074
12,COc1ccc(SC(C)C(=O)N2CCC(C(N)=O)CC2)cc1 (configuration not stated),-1.042
13,CCOC(=O)N1[C@@H](c2ccco2)[C@@H](C(=O)NC)C[C@]12CCCCNC2=O,102
14,CN1CCC(C(=O)N2CCC(c3ccc4c(N)n[nH]c4n3)CC2)CC1,104
15,Cc1cnc(N2CCC3(CC2)CC3CNC(=O)N(C)C)nc1 (configuration not stated),-2.686
16,O=C(NCc1ccco1)N1CCC(n2cc(-c3ccccn3)nn2)CC1,27.21
17,Cc1nc(NC(=O)NCc2cccnc2NCCN(C)C)sc1C,-3.378
18,COCC(=O)Nc1cc(S(=O)(=O)C(F)(F)F)ccc1OC,4.656
19,CC(C(=O)N(C)Cc1ccc(Br)o1)n1cncn1 (configuration not stated),-10.62
20,c1cc2c(cc1C[C@@H]1CC[C@H](CN3CCCOCC3)O1)OCO2,5.044
21,COCCNC(=O)c1cc(F)ccc1NS(C)(=O)=O,-6.492
22,CN1CCOC(CNCc2nc(-c3ccoc3)no2)C1 (configuration not stated),-1.201

row,SMILES,Percent Effect [%]
1,CCc1ncc(CN2CCCC3(CCC(=O)N(CCC(C)C)C3)C2)cn1 (configuration not stated),-16.36
2,CCc1nnc(C(C)N(C)Cc2c(C)nn(-c3ccccc3)c2C)o1 (configuration not stated),1.844
3,Cc1ccc(N2CCCC(c3[nH]ncc3-c3ccccc3)C2)nn1 (configuration not stated),25.67
4,O=C(N1CCCC(n2cncn2)C1)C1(c2ccccc2F)CCCC1 (configuration not stated),104.1
5,CC(C)n1cnc2c(-c3cccnc3)nc(C3CCNCC3)cc21.Cl.Cl,-47.69
6,CCN(Cc1cccc(C(=O)Nc2ncc(C)s2)c1)[C@H]1COC[C@@H]1O,-30.5
7,Cc1cc(C(=O)N2CCc3c(CN(C)C(C)C)n[nH]c3C2)[nH]n1,101.7
8,CC(C(=O)N1CCCCC1)n1nc(-c2cccs2)cc(N)c1=O (configuration not stated),96.7
9,c1ccc(CNC2CCc3ncnn3C2)nc1 (configuration not stated),-4.327
10,COc1cccc(OCC2CCCN(C(=O)c3cnc(C)nc3O)C2)c1 (configuration not stated),-22.18
11,NC(=O)C1CCN(c2cncc(-n3cccn3)n2)CC1,4.657
12,COCc1ccc(CNC(=O)CN2CCc3ccccc32)cc1,-11.7
13,CNc1nc2c(c(C(=O)N3CCCC3)n1)CN(Cc1ccco1)CC2,133.6
14,O=C1c2cccnc2OC(CN2CCOCC2)CN1Cc1cccs1 (configuration not stated),106
15,COc1ccc(CSCC(O)CO)c(Cl)c1 (configuration not stated),-5.402
16,CC(C)n1cnnc1CNC(=O)CCCOc1ccccc1F,-11.73
17,CN(C)S(=O)(=O)N1CC[C@]2(C[C@@H](OCc3ccccn3)CO2)C1.O=C(O)C(F)(F)F,-10.12
18,O=C(O)C(F)(F)F.O=C(c1ccco1)N1CCc2ncnc(Oc3cccnc3)c2CC1,1.407
19,O=C1Nc2ccccc2/C1=C1\CCCCN1,114.3

# Reference: ChEMBL document CHEMBL3988442, “University of Dundee, Small-Polar-MMV Screening Library” (2021)
